Shown are actives, neighbours in structure and some others; about 2.5% of the full set was active somewhere.
sEH activator: soluble epoxide hydrolase activators, primary screen, biochemical, human sEH. Bifunctional epoxide hydrolase 2 (Homo sapiens), P34913. purified human sEH enzymatic activity, activator screen. activation, % at 2 µM. 0.04% of 91,000 active; in the data active = activation above about 37%
Target sequence (P34913 whole entry, looked up): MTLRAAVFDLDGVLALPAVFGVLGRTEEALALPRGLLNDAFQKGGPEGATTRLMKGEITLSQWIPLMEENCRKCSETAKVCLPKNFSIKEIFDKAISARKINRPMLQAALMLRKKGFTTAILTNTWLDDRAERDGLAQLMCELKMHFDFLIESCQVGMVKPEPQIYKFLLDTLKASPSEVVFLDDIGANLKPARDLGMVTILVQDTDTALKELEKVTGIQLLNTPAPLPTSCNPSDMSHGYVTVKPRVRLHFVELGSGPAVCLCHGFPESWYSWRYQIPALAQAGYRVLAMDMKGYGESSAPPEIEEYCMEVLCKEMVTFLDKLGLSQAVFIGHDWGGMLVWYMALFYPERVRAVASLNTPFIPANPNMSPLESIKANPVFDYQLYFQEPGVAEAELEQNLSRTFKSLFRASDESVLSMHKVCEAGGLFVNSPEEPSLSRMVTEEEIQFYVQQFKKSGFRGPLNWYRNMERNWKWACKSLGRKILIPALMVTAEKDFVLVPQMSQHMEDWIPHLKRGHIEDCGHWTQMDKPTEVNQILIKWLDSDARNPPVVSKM
MRP1 act: H69AR viability gain despite doxorubicin, primary screen, MRP-1 activator project, H69AR cells, CellTiter-Glo. viability rescue. viability increase, % at 10 µM. 0.61% of 140,000 active. AID 799, 2007;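 active = viability gain under doxorubicin at or above a set limit, the compound median plus 3 SD, cut at about 4.7% in these data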;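 also: MRP-1 overexpressing cells given doxorubicin 25 µM after compound pretreatment; 18-22 h compound pretreatment then 72 h with doxorubicin before readout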
SDO1 yeast rescue: growth rescue of sdo1-depleted yeast, primary screen, S. cerevisiae, bone marrow failure model. z-score at 10 µM. 0.21% of 140,000 active. S. cerevisiae sdo1-depleted JHY4D growth rescue, OD600 30 h; hits give high values; pdr5 snq2 efflux-pump mutant strain;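 active = z-score above 3 at both the 24 hr and the 30 hr optical density reads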
sEH inh: soluble epoxide hydrolase inhibitors, primary screen, biochemical, human sEH | inhibition, % at 2 µM | recombinant human sEH enzymatic activity assay | Bifunctional epoxide hydrolase 2 (Homo sapiens), P34913 | 0.34% of 91,000 active; in the data active = inhibition above about 80%
Measles CPE: compounds protecting cells from measles virus cytopathic effect, primary screen, measles RdRp inhibitor project, single point, MLSMR library, absorbance; Measles virus-infected cells, CPE protection; protection (pct of control), % at 4 µM; 1.5% of 140,000 active; in the data active = protection mostly above about 24%, no sharp cut-off; inactive = mostly below about 26%
MRP reversal: reversal of MRP1-mediated doxorubicin resistance, primary screen, H69AR cells, doxorubicin co-treatment; H69AR cells + 2 uM doxorubicin, CellTiter-Glo, 72 h; differential viability (reversal), % at 10 µM; 0.04% of 85,000 active; AID 602, 2007;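 active = viability drop by adding the cancer drug above about 55%, with treated viability meeting a 40% cutoff, limit read from the data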;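 also: larger differential means the compound sensitizes cells more to doxorubicin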
A number is an active result; n = inactive; x = no result shown.

SMILES | sEH activator | MRP1 act | SDO1 yeast rescue | sEH inh | Measles CPE | MRP reversal
O=C(NC1CCN(C(=O)N2c3ccccc3Sc3ccccc32)CC1)c1ccccc1F | n | n | n | n | 40.7 | x
Cc1cc(C)c2c(N)c(C(=O)c3ccc(Cl)cc3)sc2n1 | x | n | n | x | n | x
CC(C)(C)N=C1SCC(C)(/C=N/O)S1 (stereo not given) | n | n | n | n | 54.8 | n
Cc1ccc(CC(=O)Nc2ccccc2N2CCOCC2)cc1C | n | n | n | n | n | n
c1ccc(N2CCN(c3nc(-c4cccs4)nc4ccccc34)CC2)cc1 | x | 7.3 | n | x | n | x
Cc1ccc(-c2[nH]ncc2/C=C(\C#N)C(=O)NC2CCCCC2)cc1 | n | n | n | n | 70 | x
COc1ccc(CNC(=O)c2sc3nc4c(c(C(F)(F)F)c3c2N)CCC4)cc1 | x | n | n | x | n | x
COc1cccc(C2=NOC(C(=O)Nc3cccnc3)C2)c1 (stereo not given) | n | n | n | n | n | n
CCn1c(CSc2nc3ccccc3[nH]2)nc2cc(C(=O)O)ccc21 | n | n | n | n | n | x
Cc1ccc(CNc2nc3ccccc3n3nnnc23)cc1 | x | n | n | x | n | n
Cc1nn(-c2ccccc2)c(N2CCCC2)c1/C=N/NC(=S)Nc1ccccc1F | x | n | n | x | n | x
CCOc1ccc(C2c3c(oc4ccccc4c3=O)C(=O)N2c2ccccn2)cc1OC (stereo not given) | x | x | x | x | x | n
CCOC(=O)C1=C(C)NC(=O)NC1c1ccc(OC(=O)c2ccco2)cc1 (stereo not given) | n | n | n | n | n | n
CC(=O)Nc1sc(NC(=O)c2ccc(C)cc2)nc1-c1cccs1 | n | n | n | n | n | n
COc1ccc(S(=O)(=O)N(CC(=O)N/N=C/c2cccs2)c2cc(C)cc(C)c2)cc1OC | n | n | n | n | n | x
CC(C)Sc1oc(-c2ccco2)nc1S(=O)(=O)c1ccccc1 | n | n | n | n | 30 | x
CCOC(=O)CCCCC(=O)c1[nH]c(=O)[nH]c1CSCCO | n | n | n | n | n | n
Cc1n[nH]c(C)c1S(=O)(=O)N1CCN(C(=O)c2ccco2)CC1 | x | n | n | x | n | n
C=CCNC(=S)NNC(=O)COc1ccc(Br)cc1 | x | 6.4 | n | x | n | x
CCN(CC)c1ccc(/C=C2/C(=O)N(c3ccc([N+](=O)[O-])cc3)N=C2N2CCOCC2)cc1 | n | n | n | n | n | n
CCOCCCn1cnc2c(c1=O)c1nc3ccccc3nc1n2-c1ccc(C)cc1 | x | n | n | x | n | n
CC(NC(=O)C12CC3CC(CC(C3)C1)C2)c1ccc2c(c1)OCCO2 (stereo not given) | n | 6.9 | n | n | n | n
CCn1c(SCC(=O)Nc2nc3ccc(OC)cc3s2)nc2c1c(=O)n(C)c(=O)n2C | x | n | n | x | 27 | n
COc1ccccc1C1CC(c2ccc(Cl)cc2)Nc2ncnn21 (stereo not given) | n | 4.8 | n | n | n | n
CCOC(=O)N1CCN(C(=O)CN(c2ccc(OCc3ccccc3)cc2)S(C)(=O)=O)CC1 | n | n | n | n | 28 | x
SMILES | sEH activator | MRP1 act | SDO1 yeast rescue | sEH inh | Measles CPE | MRP reversal
O=[N+]([O-])c1ccc(Oc2cccc(F)c2)c2ccncc12 | n | n | n | n | n | n
COCCN(C(=O)CC(C)(C)C)c1nnc(-c2cccnc2)s1 | n | n | n | n | n | n
CCc1ccc(-c2nc(-c3ccncc3)no2)cc1 | n | 5.8 | n | n | n | n
C/C(=N\O)C(=O)NCCCNCCCN(C)C | n | n | n | n | 49 | n
O=[N+]([O-])c1ccc(-n2nncc2-c2ccc(Cl)cc2)cc1 | n | n | n | n | n | x
Cc1ccc(CSc2ncnc3c2cnn3-c2ccccc2)cc1 | x | n | n | x | n | x
O=C(NN=C1CCCCCCCCCCC1)c1cccc(S(=O)(=O)N2CCOCC2)c1 | x | n | n | x | n | x
Cc1ccc2nsnc2c1S(=O)(=O)NCc1ccncc1 | n | n | n | n | n | n
C=CCOC(=O)/C(=C\C=C\c1ccccc1)NC(=O)c1ccccc1 | x | n | n | x | n | x
Cc1ccccc1OCC(=O)Nc1sc(C(=O)Nc2cccc(C)c2C)c(C)c1C#N | n | n | n | n | 102.5 | x
O=C(O)c1ccccc1-c1nc2ccccc2n1-c1ccccc1 | x | n | n | x | n | x
COc1cc2c(cc1OC)C(=O)CCS2 | n | n | n | n | n | x
O=C(CN1CCN(S(=O)(=O)c2cc(Cl)ccc2Cl)CC1)Nc1ccc2c(c1)OCCO2 | x | n | n | x | 42 | n
CCOC(=O)C1=C(NC(=S)NC(=O)c2ccccc2)c2ccccc2CC1C(C)C (stereo not given) | n | n | n | n | 50 | x
COc1ccc(-n2nnnc2-c2cnc3cc4c(cc3c2C)OCO4)cc1 | n | n | n | n | 53 | x
CC(C)(C)n1nnnc1CN1CCC(NC(=O)NC2CCCCC2)CC1 | n | n | n | 96.8 | n | n
Cc1cc(/C=N/NC(=O)c2ccncc2)c(C)n1-c1ccccc1 | x | n | n | x | n | x
Cc1ccc(-c2nnn(CC(=O)N(CC3CCCO3)C(C(=O)NCC3CCCO3)c3ccc(F)cc3)n2)o1 (stereo not given) | n | n | n | n | 42 | n
O=c1cnn(-c2ccccc2)c(-c2ccccc2)c1 | n | n | n | n | n | n
O=C(NCCN1C(=O)S/C(=C/c2ccccc2)C1=O)C1CCCN1C(=O)c1cccs1 (stereo not given) | x | 7.5 | n | x | n | x
Cc1c(C=O)c(=O)n(-c2ccccc2)n1-c1ccccc1 | x | n | n | x | n | x
CCN(CC)S(=O)(=O)c1ccc(C2=NOC3(C2)N(C)c2ccccc2C3(C)C)cc1 (stereo not given) | x | n | n | x | 38 | x
O=C1Nc2ccc(NS(=O)(=O)c3cccs3)c3cccc1c23 | n | n | n | n | 44 | n
COc1ccc(CNc2nc3nc(C)cc(C)n3n2)cc1 | n | n | n | n | n | n
O=C(CC1SC(=O)N(Cc2ccc(Cl)cc2)C1=O)Nc1nccs1 (stereo not given) | x | 12 | n | x | n | x
CS(=O)(=O)Nc1nnc(Cc2ccccc2)s1 | n | 7.9 | n | n | n | n
Cc1ccc(NC(=O)c2cc(S(=O)(=O)N3CCCCC3)cs2)cc1 | n | n | n | n | n | n
CN(C)c1cc[n+](CC(=O)Nc2cc(C(F)(F)F)ccc2Cl)cc1 | n | n | n | n | 64 | x
CCOC(=O)CNC(=O)c1cccnc1 | n | n | n | n | n | n
CCCC1=NN(c2ccc([N+](=O)[O-])cc2)C(=O)/C1=C\N(C)C | x | n | n | x | 32.3 | x

Screening results deposited in PubChem BioAssay by several laboratories.
